# Measurements reported in PubChem BioAssay.
# The list shows a part of the results. Activity calls are given as the source filed them.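 Rule for the calls: active = drop in membrane potential signal beyond 5 SD of the control wells in both duplicate plates; inactive = the rest.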
# Tested on: TRPC4 (transient receptor potential cation channel C4), mouse
# Assay: TRPC4 inhibition by TRPC6 hit compounds, confirmation, selectivity assay for TRPC6 modulator project, cell-based, second screen, HEK293 TRPC4/mu-opioid, membrane potential dye (AID 488928);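 note: TRPC4 counter screen for TRPC6 hits run under conditions tuned for TRPC6 not TRPC4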
# Conditions: membrane potential dye fluorescence, at 10 µM, stimulated with maximal-effect DAMGO; stronger effect = higher value
compound,measurement,value
CN1CCN(c2cc(N3CCNCC3)ccc2[N+](=O)[O-])CC1,inhibition,66.5% (active)
